The source made the active and inactive calls. The calls were made as follows: active = hit-call score of the fitted dose curve at least 0.9, where 1 is the maximum; inactive = score below 0.9.
Tests used:
[1] = ATG_E_Box_CIS: Attagene CIS-FACTORIAL HepG2 Assay for human Enhancer Box (E-box) (AID 2282936); details: HepG2 E-box cis-reporter transcription, actives raise or lower the signal
Procedure, shortened: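 E-box-driven reporter transcripts measured in transiently transfected HepG2 after 24 h exposure: RNA reverse-transcribed, PCR-amplified, fluorescently labelled, digested and resolved by capillary electrophoresis. Gain or loss relative to DMSO.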

[2] = ATG_M_61_CIS: Attagene CIS-FACTORIAL HepG2 Assay for M61 Transcription Factor (Internal Marker) (AID 2282937); details: HepG2 Attagene CIS-FACTORIAL M61 internal marker reporter; actives raise or lower the signal
Procedure, shortened: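 Background-control endpoint: HepG2 cells with cis-regulated reporter constructs, 24 h exposure, reporter mRNA detected via fluorescent primer extension and capillary electrophoresis; values from bidirectional fitting with DMSO baseline.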

[3] = ATG_EGR_CIS: Attagene CIS-FACTORIAL HepG2 Assay for human Early Growth Response 1 (EGR1) (AID 2282938); details: HepG2 Attagene CIS-FACTORIAL EGR reporter mRNA; actives raise or lower the signal
Procedure, shortened: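 Endpoint derived by bidirectional fitting versus DMSO vehicle. Method: cis-promoter reporter units transfected into HepG2, 24 h dosing, RNA isolation, RT-PCR with 6-FAM primer extension and HpaI digestion, then capillary electrophoresis fluorescence detection.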

[4] = ATG_M_19_CIS: Attagene CIS-FACTORIAL HepG2 Assay for M19 Transcription Factor (Internal Marker) (AID 2282939); details: HepG2 Attagene CIS-FACTORIAL M19 internal marker reporter; actives raise or lower the signal
Procedure, shortened: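 HepG2 cells transiently transfected with cis-regulated multiplexed reporter units, dosed 24 h. Reporter mRNA quantified by RT-PCR and capillary electrophoresis; internal background marker fitted bidirectionally versus DMSO.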

[5] = ATG_Ets_CIS: Attagene CIS-FACTORIAL HepG2 Assay for human Erythroblast Transformation Specific (ETS) (AID 2282941); details: HepG2 ETS cis-reporter transcription, actives raise or lower the signal
Procedure, shortened: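 RT-PCR/capillary electrophoresis fluorescence read-out of reporter mRNA; HepG2 transient multi-reporter transfection; 24 h compound exposure; gain or loss of signal fitted bidirectionally relative to DMSO.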

[6] = target: Hepatocyte nuclear factor 3-beta (Homo sapiens) (UniProt Q9Y261); experiment: ATG_FoxA2_CIS: Attagene CIS-FACTORIAL HepG2 Assay for human Forkhead box A2 (FOXA2) (AID 2282942); details: HepG2 cis-reporter transcription factor activity, 24 h; actives raise or lower the signal
Chain of Hepatocyte nuclear factor 3-beta (Homo sapiens) (Q9Y261 whole entry, looked up): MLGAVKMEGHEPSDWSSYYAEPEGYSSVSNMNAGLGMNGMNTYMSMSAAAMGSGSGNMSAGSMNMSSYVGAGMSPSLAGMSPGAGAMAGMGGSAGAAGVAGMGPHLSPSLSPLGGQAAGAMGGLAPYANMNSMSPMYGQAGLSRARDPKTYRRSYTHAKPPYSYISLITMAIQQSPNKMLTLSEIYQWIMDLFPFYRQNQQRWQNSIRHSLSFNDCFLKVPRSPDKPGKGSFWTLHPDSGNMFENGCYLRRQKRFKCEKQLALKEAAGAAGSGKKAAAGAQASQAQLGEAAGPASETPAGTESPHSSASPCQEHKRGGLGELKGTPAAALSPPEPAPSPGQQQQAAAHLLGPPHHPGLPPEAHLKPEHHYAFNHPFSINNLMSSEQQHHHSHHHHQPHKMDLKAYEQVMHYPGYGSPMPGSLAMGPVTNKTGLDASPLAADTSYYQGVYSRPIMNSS
Procedure, shortened: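 Measured: reporter mRNA induction or loss in HepG2 transiently carrying multiple cis-regulated reporter units, 24 h after dosing. Quantified by RT-PCR plus capillary electrophoresis, normalised to DMSO.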

[7] = ATG_FoxO_CIS: Attagene CIS-FACTORIAL HepG2 Assay for human Forkhead box O (FoxO) (AID 2282943); details: HepG2 Attagene cis-reporter, FoxO element, mRNA; actives raise or lower the signal
Procedure, shortened: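 Human hepatoma HepG2 cells carry transiently introduced reporter transcription units controlled by cis promoter elements. Chemical treatment lasted 24 h, and mRNA signal was compared with DMSO.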

[8] = ATG_GATA_CIS: Attagene CIS-FACTORIAL HepG2 Assay for human GATA Binding Protein (AID 2282944); details: HepG2 GATA cis-element reporter, Attagene multiplex mRNA; actives raise or lower the signal
Procedure, shortened: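 HepG2 cells transiently transfected with multiplexed cis-element reporter units measure endogenous GATA activity; after 24 h compound exposure, reporter mRNA quantified by RT-PCR and capillary electrophoresis. Changes fitted in both directions vs DMSO.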

[9] = ATG_GLI_CIS: Attagene CIS-FACTORIAL HepG2 Assay for human Zinc Finger Protein GLI1 (AID 2282945); details: HepG2, Attagene cis-factorial reporter mRNA, GLI element; actives raise or lower the signal
Procedure, shortened: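 Bidirectional curve fits relative to DMSO, using reporter mRNA levels from RT-PCR plus capillary electrophoresis. Cells were HepG2 transiently carrying cis-regulated reporter constructs, harvested 24 h after dosing.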

[10] = target: Bile acid receptor (Homo sapiens) (UniProt Q96RI1); experiment: ATG_IR1_CIS: Attagene CIS-FACTORIAL HepG2 Assay for human Nuclear Receptor Subfamily 1 Group H Member 4 (NR1H4), IR1 submotif (AID 2282946); details: IR1 reporter transcription, actives raise or lower the signal
Chain of Bile acid receptor (Homo sapiens) (Q96RI1 whole entry, looked up): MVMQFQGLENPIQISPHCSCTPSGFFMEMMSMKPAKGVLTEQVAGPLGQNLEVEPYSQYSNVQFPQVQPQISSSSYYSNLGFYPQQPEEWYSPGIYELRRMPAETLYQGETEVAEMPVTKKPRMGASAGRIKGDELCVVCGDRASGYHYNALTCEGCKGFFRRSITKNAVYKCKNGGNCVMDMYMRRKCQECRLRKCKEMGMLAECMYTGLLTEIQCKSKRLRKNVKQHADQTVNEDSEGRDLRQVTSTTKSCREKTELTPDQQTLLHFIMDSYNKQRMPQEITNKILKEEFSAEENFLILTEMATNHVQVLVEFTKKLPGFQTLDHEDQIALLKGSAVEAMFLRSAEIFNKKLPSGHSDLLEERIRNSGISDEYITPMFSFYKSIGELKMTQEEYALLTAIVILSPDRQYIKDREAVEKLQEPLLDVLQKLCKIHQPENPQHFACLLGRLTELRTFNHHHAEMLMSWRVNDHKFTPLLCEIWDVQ
Procedure, shortened: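 HepG2 cells transiently transfected with multiplexed cis-element reporter units read endogenous transcription factor activity. After 24 h compound exposure, reporter mRNA was quantified by RT-PCR, fluorescent labelling, HpaI digestion and capillary electrophoresis; bidirectional fitting versus DMSO baseline.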

[11] = ATG_GRE_CIS: Attagene CIS-FACTORIAL HepG2 Assay for human Glucocorticoid Response Elements (GRE) (AID 2282947); details: HepG2 GRE cis-reporter, Attagene multiplex mRNA; actives raise or lower the signal
Procedure, shortened: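 Reporter transcripts read by RT-PCR with capillary electrophoresis fluorescence after a 24 h chemical exposure of HepG2 cells transiently transfected with multiple cis-element reporter units. Gain or loss fitted against DMSO.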

[12] = ATG_ISRE_CIS: Attagene CIS-FACTORIAL HepG2 Assay for human Interferon Regulatory Factor 1 (IRF1) binding to an Interferon-Stimulated Response Element (ISRE) (AID 2282948); details: HepG2 ISRE cis-reporter (Attagene), mRNA transcription readout; actives raise or lower the signal
Procedure, shortened: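 Read-out: fluorescent RT-PCR products resolved by capillary electrophoresis, reporting endogenous transcription factor activity via ISRE-driven reporter mRNA in transfected HepG2 cells dosed for 24 h; gain or loss fitted relative to DMSO.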

[13] = ATG_M_32_CIS: Attagene CIS-FACTORIAL HepG2 Assay for M32 Transcription Factor (Internal Marker) (AID 2282949); details: HepG2 Attagene cis-factorial M32 reporter, mRNA; actives raise or lower the signal;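 also: background control marker of the multiplexed CIS panel rather than a real target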
Procedure, shortened: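 HepG2 human liver cells transiently transfected with cis-promoter-driven multiple reporter transcription units, dosed 24 h. Reporter mRNA quantified by RT-PCR, FAM-labelled primer extension, HpaI digest and capillary electrophoresis; bidirectional fit versus DMSO baseline.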

[14] = ATG_M_06_CIS: Attagene CIS-FACTORIAL HepG2 Assay for M06 Transcription Factor (Internal Marker) (AID 2282950); details: HepG2 Attagene CIS-FACTORIAL M06 internal marker reporter; actives raise or lower the signal
Procedure, shortened: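 Internal background marker within multiplexed cis-reporter HepG2 system. Cells transiently transfected, dosed 24 h; reporter mRNA measured by RT-PCR, HpaI digestion and capillary electrophoresis. Bidirectional fit relative to DMSO.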

[15] = target: Hypoxia-inducible factor 1-alpha (Homo sapiens) (UniProt Q16665); experiment: ATG_HIF1a_CIS: Attagene CIS-FACTORIAL HepG2 Assay for human Hypoxia Inducible Factor 1 (HIF1A) (AID 2282951); details: HepG2 Attagene cis-factorial HIF1a reporter transcription; actives raise or lower the signal
Chain of Hypoxia-inducible factor 1-alpha (Homo sapiens) (Q16665 whole entry, looked up): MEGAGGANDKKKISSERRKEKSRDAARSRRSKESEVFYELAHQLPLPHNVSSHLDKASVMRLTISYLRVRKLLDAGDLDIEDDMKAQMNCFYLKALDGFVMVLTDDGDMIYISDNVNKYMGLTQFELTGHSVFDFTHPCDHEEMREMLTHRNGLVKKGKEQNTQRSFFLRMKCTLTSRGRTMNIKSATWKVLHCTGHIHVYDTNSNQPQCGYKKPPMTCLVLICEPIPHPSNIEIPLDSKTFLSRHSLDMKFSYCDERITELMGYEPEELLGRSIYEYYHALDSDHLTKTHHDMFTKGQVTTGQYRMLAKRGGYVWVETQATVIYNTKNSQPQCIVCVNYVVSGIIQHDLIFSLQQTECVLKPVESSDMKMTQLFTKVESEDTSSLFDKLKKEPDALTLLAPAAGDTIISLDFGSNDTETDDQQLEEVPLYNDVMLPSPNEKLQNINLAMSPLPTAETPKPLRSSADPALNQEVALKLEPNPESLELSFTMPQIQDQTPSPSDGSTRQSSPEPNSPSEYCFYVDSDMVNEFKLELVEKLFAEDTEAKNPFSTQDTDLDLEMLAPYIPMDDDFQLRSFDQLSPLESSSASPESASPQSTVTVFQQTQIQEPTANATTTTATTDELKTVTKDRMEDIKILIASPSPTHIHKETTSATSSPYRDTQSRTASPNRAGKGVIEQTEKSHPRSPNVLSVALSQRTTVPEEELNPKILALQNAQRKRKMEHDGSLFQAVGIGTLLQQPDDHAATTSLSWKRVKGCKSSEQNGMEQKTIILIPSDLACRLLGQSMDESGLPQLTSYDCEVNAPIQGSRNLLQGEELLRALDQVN
Procedure, shortened: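 Dosed 24 h, transfected HepG2 cells yielded total RNA whose reporter transcripts were RT-PCR-amplified and sized by capillary electrophoresis using fluorescent labelling; DMSO defined baseline, with gain and loss of signal both fitted.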

[16] = target: Hepatocyte nuclear factor 6 (Homo sapiens) (UniProt Q9UBC0); experiment: ATG_HNF6_CIS: Attagene CIS-FACTORIAL HepG2 Assay for human Hepatocyte Nuclear Factor 6 (HNF6) (AID 2282952); details: HepG2 Attagene cis-factorial HNF6 reporter transcription; actives raise or lower the signal
Chain of Hepatocyte nuclear factor 6 (Homo sapiens) (Q9UBC0 whole entry, looked up, the tested form may be a part): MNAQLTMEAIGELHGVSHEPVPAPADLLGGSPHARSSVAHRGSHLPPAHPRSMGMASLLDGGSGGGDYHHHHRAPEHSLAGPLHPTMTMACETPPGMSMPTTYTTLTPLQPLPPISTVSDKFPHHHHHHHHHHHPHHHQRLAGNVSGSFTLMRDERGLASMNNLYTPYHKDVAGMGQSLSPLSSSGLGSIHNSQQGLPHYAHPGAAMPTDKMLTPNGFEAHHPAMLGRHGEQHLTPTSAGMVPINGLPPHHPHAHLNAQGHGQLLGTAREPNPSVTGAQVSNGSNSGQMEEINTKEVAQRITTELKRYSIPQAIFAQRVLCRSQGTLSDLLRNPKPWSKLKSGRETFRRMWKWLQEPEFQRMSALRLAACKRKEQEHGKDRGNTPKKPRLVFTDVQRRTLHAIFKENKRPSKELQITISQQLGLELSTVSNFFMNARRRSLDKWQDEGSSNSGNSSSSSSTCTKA
Procedure, shortened: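 Using cis-element reporters in HepG2 liver cells, the assay tracks endogenous factor-driven transcription 24 h post-dosing. Signal comes from 6-FAM-labelled, HpaI-digested RT-PCR fragments, with gain or loss scored against DMSO.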

[17] = target: Heat shock factor protein 1 (Homo sapiens) (UniProt Q00613); experiment: ATG_HSE_CIS: Attagene CIS-FACTORIAL HepG2 Assay for human Heat Shock Transcription Factor 1 (HSE) (AID 2282953); details: HepG2 HSE cis-reporter, Attagene RNA transcription; actives raise or lower the signal
Chain of Heat shock factor protein 1 (Homo sapiens) (Q00613 whole entry, looked up): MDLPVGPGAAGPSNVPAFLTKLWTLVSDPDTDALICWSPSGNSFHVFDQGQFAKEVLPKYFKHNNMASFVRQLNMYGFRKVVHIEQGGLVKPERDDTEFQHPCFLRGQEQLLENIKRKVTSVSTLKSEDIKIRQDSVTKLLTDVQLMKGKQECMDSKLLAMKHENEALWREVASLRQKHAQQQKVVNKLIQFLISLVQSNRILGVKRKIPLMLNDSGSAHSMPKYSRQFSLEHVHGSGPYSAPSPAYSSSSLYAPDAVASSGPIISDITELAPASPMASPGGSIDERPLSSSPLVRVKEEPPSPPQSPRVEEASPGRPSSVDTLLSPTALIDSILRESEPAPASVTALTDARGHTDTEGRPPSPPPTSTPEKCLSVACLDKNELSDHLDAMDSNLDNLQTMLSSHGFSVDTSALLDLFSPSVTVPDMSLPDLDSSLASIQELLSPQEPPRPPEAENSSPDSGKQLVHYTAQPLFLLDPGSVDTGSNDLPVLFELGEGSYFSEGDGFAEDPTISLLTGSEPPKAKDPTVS
Procedure, shortened: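 HepG2 cells transfected with cis-promoter reporter units sensing endogenous transcription factor activity; reporter mRNA quantified 24 h post-dose by RT-PCR and capillary electrophoresis of 6-FAM-labelled products. Bidirectional fitting against DMSO.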

[18] = ATG_MRE_CIS: Attagene CIS-FACTORIAL HepG2 Assay for human Metal Responsive Element (MRE) (AID 2282954); details: HepG2 MRE cis-reporter transcription, Attagene multiplex; actives raise or lower the signal
Procedure, shortened: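 Endogenous MRE-dependent transcription read as reporter mRNA in transiently transfected human HepG2 cells at 24 h. RNA reverse-transcribed, PCR-amplified, labelled and resolved by capillary electrophoresis; gain or loss relative to DMSO.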

[19] = ATG_PBREM_CIS: Attagene CIS-FACTORIAL HepG2 Assay for human Phenobarbital-responsive Enhancer Module (PBREM) (AID 2282955); details: HepG2 PBREM cis-reporter, Attagene multiplexed transcription; actives raise or lower the signal
Procedure, shortened: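 Transfected liver-derived HepG2 cells exposed 24 h; PBREM reporter transcript quantified via RT-PCR and capillary electrophoresis, with activity in either direction referenced to DMSO.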

Measured: AC50

C1=CCCC=CCCC=CCC1
active: [1] 76.6 µM
inactive: [2] | [3] | [4] | [5] | [6] | [7] | [8] | [9] | [10] | [11] | [12] | [13] | [14] | [15] | [16] | [17] | [18] | [19]

O=C1OC(=O)C2C3C=CC(C3)C12 (configuration not stated)
inactive: [1] | [2] | [3] | [5] | [6] | [7] | [8] | [9] | [12] | [13] | [14] | [15] | [16] | [17] | [18]

CCNc1ccccc1
active: [15] 59.4 µM
inactive: [1] | [2] | [3] | [5] | [6] | [7] | [8] | [9] | [10] | [12] | [13] | [14] | [16] | [17] | [19]

COCCOc1cc2cc(C(=O)NC3CCN(C(C)C)CC3)n(CC(=O)Nc3ccc(Cl)cn3)c2cn1
inactive: [2] | [5] | [6] | [7] | [8] | [9] | [10] | [11] | [13] | [14] | [17]
active: [1] 100 µM | [3] 123 µM | [12] 139 µM | [15] 26.2 µM | [16] 28.6 µM | [18] 135 µM
